# The campaign covered roughly 310,000 compounds. About 14,000 (4.5%) showed an effect of 50% or more. The effect is printed as a negative number. For the sample, strong results were picked, then their nearest neighbours and some compounds at random.
# Molecular target: human ether-à-go-go-related gene (hERG) potassium channel (human, UniProt Q12809)
# Test: primary screen, population patch clamp on CHO cells stably expressing hERG; higher = less effect of the substance
# 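Note: peak tail current of the secondary pulse compared with the same well before compound.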
# Sequence of human ether-à-go-go-related gene (hERG) potassium channel (Q12809 whole entry, looked up): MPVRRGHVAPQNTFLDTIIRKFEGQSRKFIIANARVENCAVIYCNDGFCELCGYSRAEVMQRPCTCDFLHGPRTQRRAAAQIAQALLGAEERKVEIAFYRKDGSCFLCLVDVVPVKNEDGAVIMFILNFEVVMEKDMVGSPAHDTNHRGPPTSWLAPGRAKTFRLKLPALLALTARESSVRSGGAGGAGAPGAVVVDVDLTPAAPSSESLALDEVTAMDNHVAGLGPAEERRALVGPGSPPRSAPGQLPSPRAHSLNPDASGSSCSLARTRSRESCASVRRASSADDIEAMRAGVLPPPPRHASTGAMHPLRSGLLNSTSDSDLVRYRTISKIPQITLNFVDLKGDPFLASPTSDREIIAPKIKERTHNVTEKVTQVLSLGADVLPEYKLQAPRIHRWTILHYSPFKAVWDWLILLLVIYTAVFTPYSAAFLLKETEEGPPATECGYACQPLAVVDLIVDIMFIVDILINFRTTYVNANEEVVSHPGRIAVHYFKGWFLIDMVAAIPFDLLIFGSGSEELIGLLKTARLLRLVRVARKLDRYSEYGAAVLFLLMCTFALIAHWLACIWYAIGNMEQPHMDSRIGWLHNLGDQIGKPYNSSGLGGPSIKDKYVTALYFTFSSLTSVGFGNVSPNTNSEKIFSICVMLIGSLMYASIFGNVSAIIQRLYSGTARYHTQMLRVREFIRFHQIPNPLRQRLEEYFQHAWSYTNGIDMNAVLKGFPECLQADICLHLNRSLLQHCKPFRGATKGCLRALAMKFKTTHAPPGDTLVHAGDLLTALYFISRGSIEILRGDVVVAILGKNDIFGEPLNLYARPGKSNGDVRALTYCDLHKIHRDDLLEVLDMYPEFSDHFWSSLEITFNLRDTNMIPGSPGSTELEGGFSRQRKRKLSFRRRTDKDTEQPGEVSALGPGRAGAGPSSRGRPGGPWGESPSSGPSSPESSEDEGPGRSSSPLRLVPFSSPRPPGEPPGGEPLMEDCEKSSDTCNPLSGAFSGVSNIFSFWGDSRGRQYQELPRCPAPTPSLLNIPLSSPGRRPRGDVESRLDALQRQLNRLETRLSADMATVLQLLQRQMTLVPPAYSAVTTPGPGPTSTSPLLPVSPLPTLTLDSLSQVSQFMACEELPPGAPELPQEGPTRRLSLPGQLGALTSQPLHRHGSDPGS
row,SMILES,"hERG current change (%, negative = inhibition) at 10uM [%]"
1,COc1cccc(C(=O)O/N=C(\N)c2ccccn2)c1,-2.49
2,Cc1c(C)c2ccc(OCC(=O)Nc3ccc(N4CCC(C)CC4)cc3)cc2oc1=O,14.7
3,COc1ccc(F)cc1C(=O)C1CCCN(Cc2ccc(Oc3ncccn3)cc2)C1 (stereo not shown),-64.2
4,Cc1ccc(-n2cc(CNC(C)c3cnn(C)c3C)c(-c3ccc(F)cc3)n2)cc1 (stereo not shown),-30.7
5,CCCC(=O)Nc1cc(-c2nnc(OC)c3ccccc23)ccc1N1CCOCC1,-42.9
6,CC(NCCC(Cc1ccccc1)c1ccco1)c1ccccc1 (stereo not shown),-22
7,COc1ccc(/C=N/n2cnc3c([nH]c4ccc(F)cc43)c2=O)cc1CSc1ccccn1,20.6
8,CN1C(C(=O)NCc2cccc(C(F)(F)F)c2)CC2Cn3c(nc4ccccc43)C21 (stereo not shown),-47.4
9,Cc1cccc(-n2c(C)nc3c(cnn3-c3ccc(F)cc3)c2=O)c1,-12.6
10,CCOc1ccc(NC(=O)N2CCC(C(=O)c3ccc(F)cc3)CC2)cc1,-20.8
11,CCOCCCN(C)C1CCN(C(=O)c2oc3ccccc3c2NC(=O)COc2ccc(F)cc2)CC1,-80.1
12,CCN(CC(=O)NCc1cccs1)C(=O)COc1cccc(C(F)(F)F)c1,-38.2
13,Cc1ccccc1C(=O)c1cccn1CC(=O)NCCN1CCN(c2cccc(C)c2C)CC1,-69.5
14,CC(=O)N1CCC2(CC1)C(C#N)=C(N)Oc1n[nH]c(C)c12,15.5
15,CCc1cc2c3c(c1)C1(C(=O)N3C(C)(C)CC2C)C(C#N)=C(N)N2C(=C1C#N)Nc1ccccc12 (stereo not shown),-1.49
16,Cc1ccc(C2(c3ccccc3)NC(=O)N(CC(=O)NC3CCS(=O)(=O)C3)C2=O)cc1C (stereo not shown),-9.17
17,C/C(=N\NC(=O)c1nnn(-c2nonc2N)c1-c1ccc2c(c1)OCO2)c1cccs1,5.22
18,Cc1nn(Cc2ccccc2)c(C)c1NC(=O)CCCn1nc(C)c([N+](=O)[O-])c1C,-16.3
19,COCCNC(=O)c1cc2c(=O)n3cccc(C)c3nc2n(Cc2ccncc2)c1=N,-70
20,CCNC(=O)CSc1nnc(-c2cccc(S(=O)(=O)N(CC)CC)c2)n1CCc1ccccc1,-9.82
21,CCN(CC)C(=O)CSc1nnc(SCc2ccc(Cl)cc2)s1,-3.44
22,CCOc1ccc(C(=O)N2CCn3c2nc2ccccc23)cc1,-5.37
23,CCOC(=O)c1cc2occc2n1CC(=O)N1CCN(C(=O)c2ccco2)CC1,-36.8
24,CC#CC(=O)N1CCC(C(=O)Nc2ccc(Oc3ccccc3)nc2)CC1,1.55
25,COc1ccc(-n2nc(C(=O)NCC(=O)NCc3ccco3)c3ccccc3c2=O)c(OC)c1,11.3

row,SMILES,"hERG current change (%, negative = inhibition) at 10uM [%]"
1,COc1ccccc1NS(=O)(=O)c1cc(NC(=O)C2CC2)ccc1N1CCOCC1,45.4
2,COc1ccc(COC(=O)Nc2c(SC)nsc2SC)cc1,11.5
3,CCC(=O)NC(=S)Nc1ccc(N2CCOCC2)cc1,-2.62
4,CCOC(=O)C1CCN(C2=NC(=O)/C(=C/c3ccc(O)cc3)S2)CC1,-67.1
5,Cc1cc(C)c(C(=O)COC(=O)c2nn(C)c(=O)c3ccccc23)cc1C,-30.4
6,COc1ccc(C(C)(C)C)cc1NC(=O)c1cccc(S(=O)(=O)N2CCN(C(C)=O)CC2)c1,11.5
7,CCN(CC(=O)NCc1ccc(F)cc1)CC(=O)Nc1ccccc1-c1ccccc1,-16
8,CCCCc1ncc(CN2CCC(n3nccc3NC(=O)c3ccccc3Cl)CC2)[nH]1,-40.3
9,Cn1nc(C(=O)N2CCN(c3ccc(Cl)cc3)CC2)c2c1-c1ccccc1S(=O)(=O)C2,-51.2
10,Cc1cc(C)cc(N(CC(=O)N/N=C/c2ccncc2)S(=O)(=O)c2ccccc2)c1,-76.9
11,COC(=O)CCC(=O)Nc1ccccc1C(=O)Nc1ccccc1,9.16
12,CCc1cc(=O)oc2cc(C)cc(OCC(=O)NCc3ccccn3)c12,-40
13,CN(C)CCCN(C(=O)c1ccc(Br)s1)c1nc2cc3c(cc2s1)OCCO3.Cl,-33.9
14,Cc1ccc(O)c(C(CC(=O)NC(C)C)c2ccccc2)c1 (stereo not shown),6.85
15,O=C(C1CCN(Cc2ccc(OCc3ccccc3)cc2)CC1)N1CCCC1,-47.1
16,Cn1c(CN2CCOCC2)nnc1SCC(=O)NC1CCCCC1,17.7
17,Cc1ccnn1-c1ccc(C(=O)N2CCCN(S(=O)(=O)c3ccc(F)cc3)CC2)cc1,-69.7
18,CC(Oc1cccnc1[N+](=O)[O-])C(=O)Nc1ccc(Cl)cn1 (stereo not shown),-16.6
19,CCOc1ccccc1N1CCN(CC(O)COc2ccc3c(C)cc(=O)oc3c2)CC1 (stereo not shown),-53.1
20,CC(C)(C)n1nnnc1C(c1cccc(C#N)c1)N1CCN2CCCC2C1 (stereo not shown),4.48
21,CCCCS(=O)(=O)Nc1ccc(Cc2ccncc2)cc1,-50.2
22,O=C(COc1ncnc2sccc12)N1CCc2ccccc2C1,0.518
23,COC(=O)CSc1nc2c(c(=O)[nH]c(=O)n2C)n1CCC(C)C,-3.93
24,CCCCNc1c(-c2ccc(-c3ccc(C(C)=O)cc3)c(OC)c2)nc2cnccn12.O=C(O)C(F)(F)F,-52.3
25,CCS(=O)(=O)N1CCC(C(=O)N2CCOCC2)CC1,12

row,SMILES,"hERG current change (%, negative = inhibition) at 10uM [%]"
1,C=CCc1ccccc1OCC(O)CN1CCN(Cc2ccc3c(c2)OCO3)CC1 (stereo not shown),-91
2,COc1cccc(-c2nn[nH]n2)c1O,9.02
3,COc1ccc(OCC(=O)Nc2ccc(N3CCN(C(=O)c4ccccc4)CC3)c(Cl)c2)cc1,-19.4
4,COc1cccc2c1OCC(C(=O)OCc1cccnc1)=C2,-17.4
5,Cl.O=C(CN1CCC(n2nnc3cc(F)ccc32)CC1)NCc1ccco1,-35.6
6,Cc1[nH]n2c(=O)c3c(nc2c1-c1ccccc1)CCC3,0.138
7,COc1cc(OC)c(OC)cc1CNCCNC(=O)c1nonc1N.Cl,-0.502
8,Cc1ccc(-n2cc(CN3CCCN(C=O)CC3)c(-c3ccc(F)cc3)n2)cc1,-18.7
9,Cc1cc(NC(=O)c2cccc(S(=O)(=O)N3CCCCCC3)c2)n(-c2ccccn2)n1,13.4
10,CNC(=O)C(=O)NCC1CCCN1S(=O)(=O)c1cccs1 (stereo not shown),12.4
11,COc1ccc(NC(=S)NN(C)C(=S)Nc2ccc(OC)cc2)cc1,26.1
12,CC(C)(CC(=O)N1CCN(c2ccc(Cl)cc2)CC1)CC1=NS(=O)(=O)c2ccccc2N1,-61.1
13,CC(C)(C)c1nnc(NC(=O)CCS(=O)(=O)c2ccccc2)s1,5.03
14,Cc1ccc2nc(N3CCN(c4ccccc4F)CC3)c(C=O)c(=O)n2c1,-70.1
15,CCCc1ccc(OCC(O)CN2CCN(c3ccccn3)CC2)cc1.Cl (stereo not shown),-63.6
16,COc1ccc(NC(=O)C2CCN(C(=O)[C@@H]3Cc4ccccc4CN3)CC2)cc1,-38.2
17,O=C1c2cccc3c([N+](=O)[O-])ccc(c23)C(=O)N1c1ccccn1,7.95
18,COc1ccccc1OCCNC(=O)C1CC(=O)N(Cc2ccccc2)C1 (stereo not shown),-10.2
19,C=CCn1c(-c2cccnc2Cl)nc2ccccc21,8.48
20,CCc1cccc(NC(=O)C2CCCN(S(=O)(=O)c3cccnc3)C2)c1 (stereo not shown),-5.51
21,Cc1cccc(-n2cnc3cc([N+](=O)[O-])ccc32)c1,-51.9
22,O=C(NCC1CCCN(Cc2cccc(OCCO)c2)C1)c1ccc(F)cc1 (stereo not shown),-16.3
23,O=S(=O)(Nc1cccc(-n2cnnn2)c1)c1cccc(Cl)c1,16.2
24,COc1ccc(C(=O)NCCc2c[nH]c3ccccc23)cc1S(=O)(=O)N1CCOCC1,-9.63
25,Clc1ccc(CN2CCCCCCC2)cc1,-33.1

row,SMILES,"hERG current change (%, negative = inhibition) at 10uM [%]"
1,CC(=O)c1sc(N2CCOCC2)nc1-c1ccccc1,-6.27
2,CC(=O)c1cccc(NC(=O)/C(=C\c2ccco2)NC(=O)c2ccco2)c1,-64.3
3,CCCCn1c(C)csc1=Nc1cccnc1,-2.02
4,Cc1cccc(-c2nnc(SCC#N)n2C)c1,13.2
5,CCCCCCN1C=CC(=C/C=C(\C#N)C(=O)OCC)C=C1,-4.32
6,CC(=O)OCc1c(C(F)(F)F)nn(C)c1SCc1ccc(Cl)cc1,8.19
7,CCOC(=O)C1CN(S(=O)(=O)c2ccccc2)c2cc(S(=O)(=O)CC)ccc2O1 (stereo not shown),-23.3
8,Br.CCOc1ccccc1OCC(=O)NN1Cc2ccccc2C1=N,-73.5
9,CC12CCC(C(=O)N(c3cccc(Cl)c3)C1=O)C2(C)C (stereo not shown),-4.23
10,CCCOc1cccc(C(=O)Nc2cc(NC(=O)c3ccco3)ccc2OC)c1,-81.2
11,Cc1cccnc1NC(=O)CN1C(=O)NC(C)(c2ccc3ccccc3c2)C1=O (stereo not shown),-14
12,COc1ccc(S(=O)(=O)NCC2CCCN(C(=O)CCSC)C2)cc1 (stereo not shown),18
13,COc1ccccc1N1CCN(C(=O)c2cc(=O)c3ccc(C)cc3o2)CC1,-20.7
14,Cc1ccc(O)c(Nc2ncnc3ccccc23)c1.Cl,11.8
15,CCOc1ccc(C2=Nn3cnnc3SC2)cc1,-14.8
16,N#Cc1cc2c(=O)n3ccccc3nc2n(CCCN2CCOCC2)c1=O,-24.3
17,OCCC1CN(Cc2ccccc2OC2CCCC2)CCN1Cc1ccsc1 (stereo not shown),-68.7
18,COCCn1c(SCC(=O)Nc2ccc(C(C)=O)cc2)nc2c([nH]c3ccccc32)c1=O,1.97
19,NC1=NC(=O)C(Cc2ccccc2)S1 (stereo not shown),2.01
20,CN(CC(=O)Nc1ccccc1Cl)C(=O)COC(=O)C1CCN(c2ccc(C(F)(F)F)cn2)CC1,-29.8
21,O=C(CN1CCN(Cc2ccccc2Cl)CC1)N/N=C/C=C\c1ccccc1[N+](=O)[O-],-76.2
22,Cc1nn(C(C)C(=O)NCCN2CCCCCC2)c(=O)c2nn(-c3ccccc3)c(C)c12 (stereo not shown),21.6

# Reference: publication PMC4336329 (PLoS ONE, 2015)
